Screening data as filed in PubChem.
Shown are actives, neighbours in structure and some others; about 4.9% of the full set was active somewhere.
Platelet DG rel: modulates dense granule release in human platelets; human platelet-rich plasma, SFLLRN dense granule ATP release, luminescence; inhibition, %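 (compounds screened at 7.5 µM in platelet-rich plasma)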; 300,000 compounds, 0.22% hits;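 active means mean replicate score, as percent of positive control, at or above 50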
MPTP block: permeability transition pore inhibition; isolated mouse mitochondria, Ca2+ swelling absorbance, 30 min; inhibition, % at 10 µM; 360,000 compounds, 1.4% hits;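 active means inhibition of 50% or more, scaled per plate between neutral and stimulator controls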;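 further: 0% = DMSO wells given calcium and 100% = 1 mM EGTA wells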
dFosB activator: enhances mouse delta FosB homodimer DNA binding | purified delta FosB, TAMRA-CDK5 oligo fluorescence polarization; percent of positive-control signal above neutral wells | activation, % at 25 µM | 340,000 compounds, 0.99% hits;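 active means mean activation above about 17%, with every replicate also reaching it, limit read from the data, passing the limit was not always enough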
Target sequence (P13346 whole entry, looked up): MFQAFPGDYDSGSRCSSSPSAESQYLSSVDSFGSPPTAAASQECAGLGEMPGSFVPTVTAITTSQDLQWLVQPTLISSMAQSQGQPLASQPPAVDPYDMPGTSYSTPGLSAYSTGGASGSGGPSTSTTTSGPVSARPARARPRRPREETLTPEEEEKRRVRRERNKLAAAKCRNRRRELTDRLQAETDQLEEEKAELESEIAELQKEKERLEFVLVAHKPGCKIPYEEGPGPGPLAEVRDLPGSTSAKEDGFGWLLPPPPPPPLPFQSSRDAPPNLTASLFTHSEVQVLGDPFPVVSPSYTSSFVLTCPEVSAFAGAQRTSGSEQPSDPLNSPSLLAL
HSF1 inhib: HSF1 inhibition; NIH3T3-HGL HSE-luciferase, MG132-induced, luminescence 8 h; hits give low values; AID 2098; activity change, negative = inhibition, % at 7.5 µM (by protocol); 300,000 compounds, 0.77% hits;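 active means more than half of replicate wells show activity change below -50%, luminescence cut by over half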;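 further: luciferase reports HSF-1 transcriptional activity via heat shock element; 0% = median of DMSO wells and -100% = zero luminescence signal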
HSP90 refold inh: blocks HSP90-mediated luciferase refolding in reticulocyte lysate; Rabbit reticulocyte lysate, luciferase refolding luminescence, 3 h; inhibition, % at 5.6 µM; 290,000 compounds, 0.91% hits; AID 1789;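 active means inhibition above the screen-wide mean plus 3 SD, computed separately per campaign, cut at about 16% in these data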;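 further: 0% = DMSO wells and 100% = 60 µM geldanamycin wells; inhibitors lower the luminescence because luciferase stays unfolded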
HSF1 activator: increases HSF-1 driven luciferase reporter signal | NIH3T3-HGL HSF-1 luciferase reporter, MG132, 8 h; 100% = twice DMSO control signal | activation, % at 9 µM | 300,000 compounds, 1.7% hits;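 active means mean replicate activation of at least 50% with a set share of replicates each reaching 50%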;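 further: 0% = median of the neutral control wells and 100% = twice that signal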
MPTP counter: Rhodamine 123 counter-screen of mitochondrial pore hits; isolated mitochondria, membrane potential, Rhodamine 123 fluorescence; 5,000 compounds, 78% hits; inhibition, % at 10 µM; shares compounds with MPTP block; AID 624504; in the data active means inhibition above about 22%;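 further: 0% = DMSO vehicle and 100% = positive control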
MPTP swell DR: MPTP inhibition, dose response swelling confirmation; shares compounds with MPTP block; isolated mitochondria swelling, absorbance; IC50, µM; 780 compounds, 58% hits; in the data active means IC50 below about 20 µM
MPTP cs DR: MPTP inhibitor counter-screen activity, dose response; shares compounds with MPTP block; isolated mitochondria counterscreen, fluorescence read-out; IC50, µM; 780 compounds, 49% hits; AID 651564; in the data active means IC50 below about 80 µM
The depositor's hits bear a star; x = not tested or not shown.

SMILES	Platelet DG rel	MPTP block	dFosB activator	HSF1 inhib	HSP90 refold inh	HSF1 activator	MPTP counter	others
O=C(CNS(=O)(=O)c1ccccc1)NCc1ccco1	-2.5	-2.2	-2.3	-7.4	0.7	21.6	x
O=C(CCc1ccccc1)N/N=C/c1cc(Br)ccc1O	8.5	91.4*	-1.1	-2.9	1.3	18.7	79.8*
CSC1=NSC2=NC(=O)/C(=C\c3coc4ccccc4c3=O)C(=N)N12	x	95.1*	-2.8	x	-4.8	x	89.6*
Cc1cc(OCC(=O)Nc2ccc(Br)cc2)cc2c1C(=O)CC(C)(C)O2	-1.2	61.8*	x	8.1	1.4	0.2	67.5*
Cc1cc(/C=N/Nc2ccc([N+](=O)[O-])cn2)c(C)n1-c1ccc(C(=O)O)cc1	2.1	2.2	-5.4	7.3	0.0	-0.6	x
N#C/C(=C\c1cc(Cl)cc(Cl)c1O)C(=O)NC1CCCCC1	10.5	60.8*	-7.0	-5.4	-2.4	-13.2	67.5*
O=C(CSCC(=O)Nc1nc(-c2ccc3c(c2)OCO3)cs1)Nc1nccs1	1.8	-1.8	-6.4	15.6	5.4	33.4	x
O=S(=O)(c1ccc(Br)s1)N1CCN(c2ccnc3cc(Cl)ccc23)CC1	18.5	64.9*	-0.1	9.0	5.2	18.2	36.0*
Cc1ccc(S(=O)(=O)C(NC(=O)c2ccccc2)=C(Cl)Cl)cc1	1.0	-0.2	-6.0	33.2	0.4	29.0	x
CC(C(=O)N1CCN(Cc2ccc3c(c2)OCO3)CC1)c1ccc([N+](=O)[O-])cc1 (stereo unspecified)	6.4	2.1	0.0	0.9	4.1	1.9	x
O=C(CSc1nc(-c2cccs2)cc(C(F)(F)F)n1)Nc1cc(OCC(F)(F)F)cc([N+](=O)[O-])c1	3.0	99.9*	15.9	-4.7	-0.7	-7.5	79.1*
OCCN1CCN(CCCN2c3ccccc3Sc3ccc(Cl)cc32)CC1	-1.9	53.0*	-3.7	-5.3	6.9	-8.0	-21.6
Cc1ccc(S(=O)(=O)N2CCCCC2)cc1NCC(=O)Nc1ccc(Br)cc1F	x	66.0*	x	x	x	x	93.9*
CN(C)c1ccc(CC(=O)N2CCCCC2c2cc(C(=O)Nc3ccccc3)no2)cc1 (stereo unspecified)	x	-0.1	x	x	x	x	x
O=C(Nc1ccc(Br)cc1)c1ccc(F)c(S(=O)(=O)NCc2cccs2)c1	25.1	96.8*	-10.0	5.2	4.9	3.1	93.6*
O=C(Nc1cc(Cl)ccc1O)c1snnc1-c1ccccc1	0.9	94.0*	-8.7	-1.1	-2.8	-7.2	91.1*
O=C(Nc1ccc(-c2nc3cc(Cl)ccc3o2)cc1)C1CCCO1 (stereo unspecified)	3.4	3.0	-0.6	13.1	-3.4	6.1	x
Cc1cc(C)c2sc(N(CCCN(C)C)C(=O)c3ccc(S(=O)(=O)N4CCc5ccccc5C4)cc3)nc2c1	8.5	71.7*	100.4*	-5.4	x	-13.2	-11.6
CC1CCCN(c2nc(-c3cccnc3)nc3scc(-c4ccccc4)c23)C1 (stereo unspecified)	-7.4	73.1*	1.3	-5.4	-1.4	-3.6	-2.2	MPTP swell DR=6.95*;MPTP cs DR=>80
Cc1cc(C)cc(N=c2c([N+](=O)[O-])nn(-c3ccc4c(c3)OCCO4)n2O)c1	7.2	1.3	-6.7	-6.1	4.2	-24.5	x
Cc1ccc2nc(SCC(=O)Nc3ccc(F)c([N+](=O)[O-])c3)[nH]c2c1	-4.9	87.6*	-0.8	9.3	0.9	26.1	76.2*
CCOC(=O)CNC(=O)CSc1nc(Cc2ccccc2)nc2ccccc12	-3.6	0.5	-3.3	16.0	-1.1	24.4	x
COc1ccccc1N(C)S(=O)(=O)c1ccc(C(=O)NCc2ccccc2CN2CCCC2)cc1	x	0.6	-13.1	x	x	x	x
COc1cccc(NC(=S)Nc2ccc(Br)cc2Cl)c1	-5.2	55.5*	4.7	-2.1	2.3	-7.6	68.8*
CO/N=C/c1ccc(N2CCN(C(=O)c3ccc(Cl)cc3Cl)CC2)c([N+](=O)[O-])c1	6.2	77.5*	5.1	-8.7	5.7	2.2	59.9*
Cc1ccc(C(=O)NCCSCc2ccc(Cl)cc2Cl)cc1[N+](=O)[O-]	3.8	68.4*	0.2	10.3	-3.3	7.0	78.4*
O=C(Cc1ccccc1)NCCn1ccc2ccccc21	0.3	-0.7	-0.7	3.9	-3.6	19.0	x
